Assay outcomes (PubChem)
An excerpt weighted towards active compounds, which were near 2.3% of everything screened.
MARV entry inh: qHTS for inhibitors of binding or entry into cells for Marburg Virus; Potency, µM (top dose mostly 37.8 µM), inactives show at the highest dose activity change, negative = inhibition, hits mostly inhibitors; AID 540276, 2011; Marburg virus pseudotyped entry inhibition, cell reporter; 1.8% of 300,000 active; calls by dose curve; tested in HEK293 cells
AmpC inh no detg: qHTS Inhibitors of AmpC Beta-Lactamase (assay without detergent); Potency, µM (highest dose often 57.1 µM), without a hit: top-dose activity change, negative = inhibition, actives largely listed as inhibitors; 0.52% of 330,000 active; AID 485341, 2010; AmpC nitrocefin hydrolysis, absorbance 480 nm, 0.0001% Triton; P00811;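 note: plate controls were no compound for no effect and no enzyme for full effect; nearly all actives have a fitted effect of over 20% in size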
Target sequence (P00811 whole entry, looked up): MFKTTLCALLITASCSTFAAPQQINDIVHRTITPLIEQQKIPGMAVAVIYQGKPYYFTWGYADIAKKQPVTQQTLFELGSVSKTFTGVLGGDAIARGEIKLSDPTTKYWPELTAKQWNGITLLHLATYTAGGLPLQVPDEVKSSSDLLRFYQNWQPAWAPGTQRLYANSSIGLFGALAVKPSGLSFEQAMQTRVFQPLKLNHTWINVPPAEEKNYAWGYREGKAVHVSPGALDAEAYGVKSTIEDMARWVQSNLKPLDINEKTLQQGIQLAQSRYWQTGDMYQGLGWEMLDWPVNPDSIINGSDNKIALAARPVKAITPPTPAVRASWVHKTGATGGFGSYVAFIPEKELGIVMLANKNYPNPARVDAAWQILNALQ
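20 mM phosphate pH 7.0 + 0.01% (detergent screen) or 0.0001% Triton X-100; 5.3 nM AmpC reagent; cpd preinc 15 min RT; nitrocefin (800 uM stock) to start; A480 q20 s × 4 min; Activity was normalised to no-enzyme and no-compound control wells.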
AMA1-RON2 inh: qHTS for Inhibitors of AMA1-RON; Towards Development of Antimalarial Drug Lead: Primary Screen; Plasmodium falciparum AMA1 (3D7) - RON2 peptide interaction; AlphaScreen AMA1-biotinylated RON2 peptide binding; Potency, µM (series often up to 58.2 µM), without a hit: top-dose activity change, negative = inhibition, most hits filed as inhibitors; 0.2% of 360,000 active; AID 720542, 2013;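 note: 0% = vehicle wells and -100% = peptide control; nearly all actives have a fitted effect of over 45% in size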
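AMA1 (3D7) with his tag at 25 nM final met compounds first, then biotinylated RON2 peptide at 25 nM; detection used donor plus acceptor beads, 10 µg/mL apiece, read by AlphaScreen after 30 min at room temperature.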
AmpC detergent: qHTS Inhibitors of AmpC Beta-Lactamase (assay with detergent). P00811. AmpC hydrolysis of nitrocefin, absorbance 480 nm, 0.01% Triton. Potency, µM (doses to about 114 µM), for the others: top-dose activity change, negative = inhibition, usual class: inhibitors. 0.041% of 370,000 active;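 note: 0% = no-compound wells and -100% = no-enzyme wells; nearly all actives have a fitted effect of over 25% in size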
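AmpC (5.3 nM in the dispensed reagent) in 20 mM phosphate pH 7.0 with 0.01% (detergent screen) or 0.0001% Triton X-100 was preincubated with compounds for 15 min at room temperature. Nitrocefin was then added from an 800 uM solution, and hydrolysis was followed at 480 nm.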
Lassa entry inh: qHTS for Inhibitors of binding or entry into cells for Lassa Virus; Lassa virus pseudotype entry inhibition, cell reporter; Potency, µM (highest dose often 37.9 µM), for the others: at the highest dose activity change, negative = inhibition, most hits filed as inhibitors; 1.2% of 300,000 active; AID 540256, 2011; calls by dose curve; tested in HEK293 cells; note: nearly all actives have a fitted effect of over 50% in size
The depositor's hits bear a star; [ ] = dose if it differs, or a comment. Unless noted, calls come from the whole dose curve; as a rule, active = well fitted curve in the direction sought with a large enough effect; inconclusive = small, poorly fitted or top-dose-only effect, or another doubt; inactive = no such curve, though single readings can be large; an effect the other way counts as inactive or inconclusive. Unless noted, % is set by controls: 0 for no effect and ±100 for the full control effect; potency is the fitted concentration of half-maximal effect.

For O=C(O)c1cccc(-n2cccc2/C=C2/NC(=O)N(c3ccc(Cl)cc3)C2=O)c1 the results were MARV entry inh inconclusive, AmpC inh no detg 12.6µM*, AMA1-RON2 inh inconclusive, AmpC detergent -6.4% and Lassa entry inh -13.4%.
For CC(=O)C1=C(C)N(Cc2ccccc2)C(=O)NC1CCc1ccccc1 (stereo not given) the results were MARV entry inh inconclusive and Lassa entry inh 17.5%[14.3 µM].
For Cc1cc(NCc2ccccn2)n2nc(C)c(-c3ccccc3)c2n1 the results were MARV entry inh 10µM*, AmpC inh no detg 61.1%, AMA1-RON2 inh 58.1%, AmpC detergent -1.4% and Lassa entry inh inconclusive.
`O=C1NC(=O)N(c2ccc(Cl)cc2)C(=O)/C1=C\c1ccc(Sc2nc3ccccc3[nH]2)o1` gave MARV entry inh inconclusive, AmpC inh no detg 17.8µM*, AMA1-RON2 inh inconclusive, AmpC detergent -7.5% and Lassa entry inh inconclusive.
`CC(=O)Nc1nc(C)c(-c2csc(Nc3ccc(O)cc3)n2)s1` gave MARV entry inh 4.61µM*, AmpC inh no detg inconclusive, AMA1-RON2 inh 14.8%, AmpC detergent -2.8% and Lassa entry inh inconclusive.
For Cc1ccccc1C(=O)Nc1ccc(C(=O)N/N=C/c2ccc(O)cc2)cc1 the results were MARV entry inh inconclusive, AmpC inh no detg -46.2%, AMA1-RON2 inh 4.5%, AmpC detergent -6.3% and Lassa entry inh inconclusive.
For COCCNc1nc(-c2cc3ccccc3o2)cs1 the results were MARV entry inh inconclusive, AmpC inh no detg -0.6%, AMA1-RON2 inh -8.5%, AmpC detergent -0.1% and Lassa entry inh 3.98µM*.
COc1ccc(C)cc1NC(=O)NNC(=O)c1cc2ccccc2cc1O was read as AmpC inh no detg 6.31µM*, AMA1-RON2 inh 129.4% and AmpC detergent -0.3%.
Nc1ccc(C(=O)N/N=C\c2ccc(OC(=O)c3ccccc3Cl)cc2)cc1 was read as AmpC inh no detg -37.5%, AMA1-RON2 inh 13.8% and AmpC detergent -4.2%.
Screening CCc1cc2c(nc1CC)CCN(CC/C(C)=N/O[C@H](C)c1cn([C@H](CO)Cc3ccccc3)nn1)C2 returned MARV entry inh -27.1%[14.2 µM].
For CC(C)c1ccc(-c2nnc3n(CCc4ccccc4)c(=O)c4ccccc4n23)cc1 the results were MARV entry inh 4.8%[46.1 µM], AmpC detergent 23.1% and Lassa entry inh -1.6%[46.1 µM].
CCS(=O)(=O)c1ncc(Cl)c(C(=O)N(Cc2ccccc2)Cc2ccco2)n1 was read as MARV entry inh inconclusive, AmpC detergent -1.9% and Lassa entry inh inconclusive.
For CC(C)(C)c1ccc(C(=O)N2CCC(=O)N(C(COCc3ccccc3)Cc3ccccc3)CC2)cc1 (stereo not given) the results were MARV entry inh inconclusive, AmpC inh no detg 145.9%, AMA1-RON2 inh -3.9%, AmpC detergent -21.3% and Lassa entry inh 8.2µM*.
For CCCOc1ccc(N2C(=O)CC(SCC(N)C(=O)OCC)C2=O)cc1 (stereo not given) the results were AmpC inh no detg 0.2%, AMA1-RON2 inh -2.9% and AmpC detergent -2.1%.
Screening CCOC(=O)N1CCC(Nc2cc(C)nc3c(-c4ccccc4OC)c(C)nn23)CC1 returned AmpC inh no detg 28.2µM*, AMA1-RON2 inh 0.0% and AmpC detergent -12.8%.
Cc1cc(S(=O)(=O)NC(C)C)ccc1OCC(=O)N1CCN(Cc2ccc3c(c2)OCO3)CC1 was read as MARV entry inh inconclusive, AmpC inh no detg 82.3%, AMA1-RON2 inh 8.7%, AmpC detergent 1.0% and Lassa entry inh 8.2µM*.
Screening Cc1cc(C(=O)Nc2cccc(C(=O)O)c2)oc1C returned MARV entry inh inconclusive, AmpC inh no detg -12.2%, AMA1-RON2 inh -3.6%, AmpC detergent 2.5% and Lassa entry inh 3.55µM*.
For CC1CCCC=CC2CC(O)CC2C(O)/C=C\C(=O)O1 (stereo not given) the results were MARV entry inh 0.398µM*.
Screening NNC(=O)c1ccc2[nH]c3c(c2c1)CCCC3 returned AmpC inh no detg 25.1µM*, AMA1-RON2 inh 26.2% and AmpC detergent 1.5%.
